# Reference: ChEMBL document CHEMBL3988442, “University of Dundee, Small-Polar-MMV Screening Library” (2021)
# “And” between values parts separate entries of the source, which are not always exact repeats. Equal values may be shown once. The campaign covered roughly 34,000 compounds. About 290 (0.85%) showed an effect of 50% or more. The entries come from a sample that favours strong results as a whole.
# System: Plasmodium falciparum
# Assay: Plasmodium falciparum sporozoite viability assay
# Assay type: functional, organism-based
# Design: scale not given: in the data most compounds retested in dose-response had high values
Compound,Percent Effect [%],Percent Effect (10 mM as filed; unlikely as a test dose)
CNC(=O)c1cc(C2CCCNC2)n[nH]1.Cl (stereo unspecified),11.11,
Cc1csc(CNC(=O)N2CCN(Cc3cc(C)on3)CC2)n1,3.68,
N#Cc1cc(NC(=O)c2ccccc2)ccc1N1CCC(O)CC1,-10.71,
c1ccc(-c2nc(CNC3CCc4ncnn4C3)cs2)cc1 (stereo unspecified),1.596,
Cc1cnn(CC2CCCN2C(=O)c2c(C)noc2C(C)C)c1 (stereo unspecified),2.244,
CCOC(=O)C1CCCN(c2ccc(-c3nc(C)no3)cn2)C1 (stereo unspecified),-0.4292,
CN(C)c1cccc(C(=O)NCC(O)c2cccs2)c1 (stereo unspecified),,12.86% and 4.207%
CNC(=O)CNC(=O)c1ccc(-c2scnc2C)nc1,1.458,
OC1CCN(c2ccc(CNc3nc4ccccc4s3)cc2F)CC1,,62.02% and 41.95% and 71.05%
Cc1ccnc(NC(=O)CSCc2cccnc2)c1,,65.53% and 89.16%
O=C(Nc1ccccc1)c1nn(C2CCS(=O)(=O)C2)c2c1CCCC2 (stereo unspecified),,23.34% and 42.14% and 38.32%
O=c1[nH]c(CCN2CCCC2Cn2cncn2)nc2ccccc12 (stereo unspecified),9.596,
O=C(c1cc(-c2cccnc2)[nH]n1)N1CCCC(c2cnccn2)C1 (stereo unspecified),12.79,
CC(=O)Nc1ncc(S(=O)(=O)Nc2cccc(F)c2)s1,,-17.58% and -16.77%
CC(=O)N(Cc1ncc(C)o1)C1CCN(Cc2csc(C)n2)C1 (stereo unspecified),8.537,
CC(=O)Nc1ncc(S(=O)(=O)Nc2cccc(C)c2)s1,,-25.8% and -18.95%
Cc1cccc(C(=O)N2CCN(C(=O)Cc3ccccn3)CC2)c1C,,0.7402% and -14.31% and -17.8%
N#Cc1c(C2CCOC2)cc(-c2ccc(N3CCCCC3)cc2)nc1N (stereo unspecified),,29.44% and 63.96% and 52.39%
CC/N=c1\nc(NCC)nc2n1C(O)(Nc1cccc(C)c1C)CS2 (stereo unspecified),,-13.62% and 2.28%
CC(=O)NC1CCCN(C(=O)Nc2cccnc2-n2cccn2)C1 (stereo unspecified),-4.732,
COc1ccc(COCC(=O)N2CCN(CC(C)(C)O)CC2)cc1,,7.514% and -16.19% and -8.725%
CSCC[C@H](N)c1nnc(SCc2cc(C)ccc2C)o1.Cl,-8.516,
Cc1cccc(NC2CCN(C(=O)Nc3ccc(F)c(F)c3)CC2)n1,,48.63% and 63.22% and 54.45%

Compound,Percent Effect [%],Percent Effect (10 mM as filed; unlikely as a test dose)
Cc1nc(C)n(CC2CCCN(Cc3ccccc3C#N)C2)n1 (stereo unspecified),4.939,
CN1CCN(C(=O)[C@H]2C[C@H]3[C@H](CCN3Cc3nccs3)O2)CC1,0.9025,
CCOCC1CN(C(=O)c2ccncn2)Cc2cnn(CC)c21.O=C(O)C(F)(F)F (stereo unspecified),-5.589,
CN1CCN(C2CCN(CCOc3ccccc3)CC2)C1=O,2.798,
CC(NCC(=O)NCC(=O)Nc1ccc(F)cc1)c1cccs1 (stereo unspecified),0.1791,
c1ccc2nc(N3CCOC(Cn4cccn4)C3)cnc2c1 (stereo unspecified),7.131,
CN(C)c1nc2c(c(N3CCc4ccccc4C3)n1)CCNC2,6.667,
Cc1cc(OCC(O)c2nc3c([nH]2)CC(C)(C)CNC3=O)ccc1Cl (stereo unspecified),5.403,
O=C(c1ccc(C2CCCO2)s1)N1CCN(c2ccccc2F)CC1 (stereo unspecified),,80.46% and 89.28% and 82.47%
CC(C)C(=O)N1CCN(Cc2csc(-c3ncccn3)n2)CC1,,77.28% and 53.85% and 54.68%
CCc1nccn1C1CCCN(C(=O)CCOCC(F)(F)F)C1 (stereo unspecified),,0.2657% and 18.61% and -4.801%
COC(=O)c1sc(NCc2ccc(N3CCC(O)CC3)c(F)c2)nc1Cl,,-24.87% and -16.11% and -1.959%
CN(C)CCNC(=O)c1sc2ccccc2c1C1CCC(CN)CC1.Cl (stereo unspecified),13.87,
CN(C)C(=O)CN1CCC2(CCN(S(C)(=O)=O)CC2)C1=O,9.72,
COc1cc(N[C@@H](Cc2ccccc2)C(N)=O)ncn1,10.88,
O=C(Nc1ccccc1)N1CCc2nc(C(=O)N3CCCC3)sc2CC1,,42.14% and 56.3% and 42.63%
c1ccc(OCCN2CCC(c3cnccn3)CC2)cc1,9.194,
CC(Nc1nccc(CCC(F)(F)F)n1)c1nc(-c2ccccn2)no1 (stereo unspecified),,60.54% and 52.08%
Cc1cnn(CC2CN(Cc3nc4ccccc4nc3C)CCO2)c1 (stereo unspecified),-7.63,
C[C@H](NS(C)(=O)=O)C(=O)NCc1cc(-c2ccco2)n[nH]1,-6.52,
Cc1cccc(CN2CCCCC2c2n[nH]cc2-c2cc(C)no2)c1.Cl (stereo unspecified),,-21.49% and -8.887% and 2.992%
O=C(CN1CCCC1c1noc(C2CC2)n1)NCCc1ccsc1 (stereo unspecified),13.6,
COCc1noc(-c2ccc(N3CCCCC3CO)nc2)n1 (stereo unspecified),,100.3% and 99.37% and 102%

Compound,Percent Effect [%],Percent Effect (10 mM as filed; unlikely as a test dose)
CC(=O)N1CCOC(c2c(C(=O)NCCN(C)C)sc3ccccc23)C1 (stereo unspecified),3.684,
Cc1ccccc1OCCCC(=O)NCC1CN(C)CCO1 (stereo unspecified),,6.067% and -2.638% and -0.6996%
CCn1cc(NC(=O)NCCc2ccc3c(c2)OCCO3)cn1,-0.8103,
COc1ccccc1C1(C(=O)NCCN2CCCCC2)CCOCC1,7.717,
CCn1c(N)nc2cc(C(=O)NCCNc3ncccc3C)cnc21,,-11.01% and -17.43%
Cn1ncc2c1CCCC2NCc1ccc(Cl)s1 (stereo unspecified),,-1.156% and -7.705% and -11.46%
Cc1noc(CNc2ccc(C(=O)N3CCCC(C)C3)cc2C)n1 (stereo unspecified),,12% and 12.75% and 4.849%
COc1cccc(CSCC2=Nc3ccccc3S(=O)(=O)N2)c1,-15.51,
Cc1cn2c(n1)CCC(NC(=O)c1cc[nH]n1)C2 (stereo unspecified),2.695,
Cn1cnc(-c2cc(C(=O)N3CCOCC3)c3ccccn23)c1,-1.371,
Cc1cnn(CC2CCCN2C(=O)c2cc3ccccc3c(=O)[nH]2)c1 (stereo unspecified),2.755,
c1ccc(-c2nccc(N3CCc4c(ncn4C4CC4)C3)n2)cc1,,47.31% and 54.94% and 44.8%
Cn1cnnc1C1CCN(C(=O)CCCOc2ccccc2F)CC1,,83.01% and 69.05% and 60.83%
CN(C)CCN(C)c1cc(N2CCN(c3ccccn3)CC2)ncn1,-8.534,
CCC(=O)N1CCCC(c2nc(N(C)C)ncc2-c2ccc(F)cc2)C1 (stereo unspecified),2.091,
Cc1ccc(-c2nc(CN3CCCC3Cn3cc(C)cn3)no2)cc1 (stereo unspecified),-11.03,
COc1c(C2CCCN2Cc2noc(C(C)C)n2)c(C)nn1C (stereo unspecified),4.307,
CC(C)c1nccn1-c1cncc(C2CCCN(C3CCCC3)C2)n1 (stereo unspecified),-6.527,
COCCOc1ccc(F)cc1NCc1nc2ccccc2n1C,,8.05% and -7.699% and 5.859%
Cc1cccnc1C(Cc1ccsc1)NCc1cnc(N(C)C)nc1 (stereo unspecified),-1.422,
Cn1cc(CN2CC[C@H](O)[C@@H]2Cc2ccncc2)cn1,14.17,
Cc1ccc(N2CCCC(NCC3=Cc4ccccc4OC3)C2)nn1 (stereo unspecified),9.337,
c1cc(N2CCOCC(Cc3ccc4[nH]ccc4c3)C2)ncn1 (stereo unspecified),5.765,

Compound,Percent Effect [%],Percent Effect (10 mM as filed; unlikely as a test dose)
CCCc1cc(CNC(=O)C2CCOc3ccccc3C2)on1 (stereo unspecified),10.71,
CC(NC(=O)Nc1ccc(OC2CCCC2)cc1)c1nc[nH]n1 (stereo unspecified),,68.07% and 85.04%
COCCN1CCC2(CCN(C(=O)c3ccc(F)cc3)CC2)C1=O,6.318,
CC(=O)N[C@H]1CCO[C@@H](c2cccc(NC(=O)C(C)(C)C)c2)C1,,12.38% and 11.09% and 3.549%
c1ccc2sc(CN3CCCC3c3noc(C4CC4)n3)nc2c1 (stereo unspecified),,57.55% and 55.22% and 51.03%
CCc1nnc2n1CCN(CCC(=O)Nc1sccc1C#N)C2,5.694,
CN(CCc1ccccc1)Cc1c(C2CCNCC2)[nH]c2ncccc12.Cl,-0.2567,
Cc1nc(-c2nc(C(=O)NC3CC3)c3ccccn23)cn1C(C)C,,58.89% and 55% and 41.86%
Cc1nc(Nc2nccs2)cc(C2CCCN2)n1.Cl (stereo unspecified),-7.871,
Cc1sc2c(C3CCNCC3)nc(Nc3cccc(F)c3)n2c1C.Cl,,63.64% and 42.54% and 49.37%
CCn1cc(NC(=O)NCCN2CCCc3ccccc32)cn1,-384.2,
CC(C)(C)c1cn2nc(N3CCCC(Cn4cncn4)C3)sc2n1 (stereo unspecified),,61.38% and 60.13% and 50.37%
O=C(c1ccc(C2CCCO2)s1)N1CCS(=O)(=O)CC1 (stereo unspecified),,6.394% and 9.158% and -11.41%
Cc1cc(C(=O)N2CC[C@H]3C[C@H](c4ccncn4)O[C@@H]3C2)c(C)[nH]1,-3.163,
Cl.c1ccc(-c2cc(CNCCCC3CCOC3)c3nnnn3c2)cc1 (stereo unspecified),-4.775,
Cc1cc(C(=O)N2CCc3nnc(N)cc3C2)c(C)n1-c1cccnc1,,-13.69% and -18.44% and -9.069%
CCn1cnnc1C1CCN(C(=O)COCCc2ccccc2)CC1,,-3.699% and -24.35% and -22.69%
Cc1n[nH]c(C)c1CC(=O)NCc1ccccc1Cl,-5.904,
O=C(CN1CCC(c2cc(=O)n3c(n2)CCCCC3)CC1)N1CCCC1,-0.7803,
NC(=O)c1cc(C2CCCN(CCOCC3CC3)C2)n[nH]1 (stereo unspecified),-0.5536,
O=C(Nc1cccnc1)C1Cc2nc(-c3ccsc3)sc2N1CC1CC1.O=C(O)C(F)(F)F (stereo unspecified),,89.12% and 90.39% and 85.39%
Cc1ccc(-c2noc([C@@H]3Cc4nc[nH]c4CN3)n2)cc1,,79.76% and 77.83%
